The values below come from ChEMBL document CHEMBL5598561, “ASAP - In vitro binding kinetics” (2024).

This assay has as its target Nonstructural protein 3 (Zika virus) (UniProt A0A024AXB9). The settings on record: PRVABC59, Concentration 10.0 uM.

Chain of Nonstructural protein 3 (Zika virus) (A0A024AXB9 as listed by the source): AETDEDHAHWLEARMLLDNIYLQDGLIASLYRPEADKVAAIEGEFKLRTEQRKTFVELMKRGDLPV

A word on the pKD: it is −log10 of the KD, conventionally taken in molar units. A lower pKD goes with a high KD. For `O=C(Nc1ccc(C2CCNCC2)cc1)c1cc(Cl)cc2[nH]ncc12`, the pKD is, setting by setting: (Immobilization level 10000.0 pg/mm2, Rmax 4.0 pg/mm2, ka 163257.858 M-1s-1, kd 0.446 1/s) 5.56; (Immobilization level 12000.0 pg/mm2, ka 318291.503 M-1s-1, kd 0.429 1/s) 5.87; (Immobilization level 13000.0 pg/mm2, ka 203161.324 M-1s-1, kd 0.494 1/s) 5.61.

Compound `O=C(Nc1ccc2c(c1)CN(CC(F)F)C2)c1cc(Cl)cc2[nH]ncc12` registered a pKD (Immobilization level 5500.0 pg/mm2, Rmax 11.0 pg/mm2, ka 80918.609 M-1s-1, kd 0.287 1/s) of 5.45.

Regarding `NCc1cc(NC(=O)c2cc(Cl)cc(NC(=O)OCc3ccccc3)c2)cc(C2=CC[C@H](C(=O)O)C2)c1`, where the note is “Immobilization level 5500.0 pg/mm2, Rmax 9.0 pg/mm2, ka 171424.656 M-1s-1, kd 2.389 1/s”, the pKD amounted to 4.86.

Regarding `O=C(Nc1ccc2c(c1)CNC2)c1cc(Br)cc2[nH]c(-c3ccccc3)nc12`, the pKD was found to be 5.79 (Immobilization level 10000.0 pg/mm2, Rmax 3.0 pg/mm2, ka 184994.652 M-1s-1, kd 0.296 1/s); 4.87 (Immobilization level 12000.0 pg/mm2, Rmax 13.0 pg/mm2, ka 22744.722 M-1s-1, kd 0.309 1/s); 5.54 (Immobilization level 13000.0 pg/mm2, ka 103523.991 M-1s-1, kd 0.302 1/s).

Regarding `O=C(NCc1ccc(F)cc1)[C@H](Nc1ccc2c(c1)CNC2)c1cc(Cl)cc2[nH]ncc12`, the pKD by setting is: (Immobilization level 10000.0 pg/mm2, Rmax 51.0 pg/mm2, ka 449498.965 M-1s-1, kd 0.143 1/s) 6.5; (Immobilization level 12000.0 pg/mm2, Rmax 66.0 pg/mm2, ka 240349.747 M-1s-1, kd 0.114 1/s) 6.32; (Immobilization level 13000.0 pg/mm2, Rmax 64.0 pg/mm2, ka 328786.628 M-1s-1, kd 0.139 1/s) 6.37.

Take `O=C(Nc1ccc2c(c1)CNC2)c1cc(=O)[nH]c2c(F)cccc12`: the pKD by setting is: (Immobilization level 4900.0 pg/mm2, Rmax 18.0 pg/mm2, ka 230791.194 M-1s-1, kd 7.379 1/s) 4.5; (Immobilization level 5500.0 pg/mm2, Rmax 21.0 pg/mm2, ka 297955.59 M-1s-1, kd 8.334 1/s) 4.55.

Take `O=C(Nc1ccc2c(c1)CNC2)c1ccccc1-n1cccc1`: the pKD (Immobilization level 5500.0 pg/mm2, Rmax 27.0 pg/mm2, ka 207569.847 M-1s-1, kd 8.279 1/s) was 4.4.

As for `CC(C)COc1ccc(Cl)cc1C(=O)Nc1ccc2c(c1)CNC2`, the pKD is, setting by setting: (Immobilization level 10000.0 pg/mm2, Rmax 31.0 pg/mm2, ka 259814.072 M-1s-1, kd 6.366 1/s) 4.61; (Immobilization level 12000.0 pg/mm2, Rmax 37.0 pg/mm2, ka 228783.03 M-1s-1, kd 3.033 1/s) 4.88; (Immobilization level 13000.0 pg/mm2, Rmax 33.0 pg/mm2, ka 351290.772 M-1s-1, kd 5.134 1/s) 4.83.

Regarding `N[C@H]1CCc2cc(NC(=O)c3cc(Cl)cc4[nH]ncc34)ccc21`, the pKD is, setting by setting: (Immobilization level 12000.0 pg/mm2, Rmax 40.0 pg/mm2, ka 202508.522 M-1s-1, kd 3.352 1/s) 4.78; (Immobilization level 13000.0 pg/mm2, Rmax 32.0 pg/mm2, ka 287481.012 M-1s-1, kd 4.268 1/s) 4.83.

With `Cc1cc(C(=O)Nc2ccc3c(c2)CNC3)c2cn[nH]c2c1`, the pKD reads like this: (Immobilization level 10000.0 pg/mm2, Rmax 20.0 pg/mm2, ka 694418.255 M-1s-1, kd 0.431 1/s) 6.21; (Immobilization level 12000.0 pg/mm2, Rmax 39.0 pg/mm2, ka 340621.404 M-1s-1, kd 0.261 1/s) 6.12; (Immobilization level 13000.0 pg/mm2, Rmax 29.0 pg/mm2, ka 572465.277 M-1s-1, kd 0.338 1/s) 6.23.

The compound `O=C(Nc1ccc2c(c1)CNC2)c1cc(Cl)ccc1OC1CCCC1` displayed a pKD (Immobilization level 12000.0 pg/mm2, Rmax 40.0 pg/mm2, ka 319034.623 M-1s-1, kd 3.897 1/s) of 4.91.

Turning to `Cn1cc(CCc2nc3c(C(=O)Nc4ccc5c(c4)CNC5)cc(Cl)cc3[nH]2)cn1`, the negative logarithm of the KD (pKD) runs as follows: (Immobilization level 10000.0 pg/mm2, Rmax 29.0 pg/mm2, ka 162831.43 M-1s-1, kd 0.539 1/s) 5.48; (Immobilization level 12000.0 pg/mm2, Rmax 67.0 pg/mm2, ka 60654.253 M-1s-1, kd 0.241 1/s) 5.4; (Immobilization level 13000.0 pg/mm2, Rmax 46.0 pg/mm2, ka 118753.092 M-1s-1, kd 0.416 1/s) 5.46.

Regarding `O=C(Nc1ccc2c(c1)CNC2)c1cc(Br)cc2[nH]c([C@H]3CCOC3)nc12`, the pKD (Immobilization level 10000.0 pg/mm2, Rmax 19.0 pg/mm2, ka 727525.444 M-1s-1, kd 0.791 1/s) is 5.96; the pKD (Immobilization level 12000.0 pg/mm2, Rmax 41.0 pg/mm2, ka 451126.44 M-1s-1, kd 0.431 1/s) stood at 6.02; the pKD (Immobilization level 13000.0 pg/mm2, Rmax 27.0 pg/mm2, ka 652953.753 M-1s-1, kd 0.609 1/s) stood at 6.03.

For the compound `O=C(Nc1cnc2c(c1)CNCC2)c1cc(Cl)cc2[nH]ncc12`, the pKD is 6.11 (Immobilization level 10000.0 pg/mm2, Rmax 20.0 pg/mm2, ka 1026935.718 M-1s-1, kd 0.802 1/s); 6.12 (Immobilization level 12000.0 pg/mm2, Rmax 35.0 pg/mm2, ka 607851.885 M-1s-1, kd 0.465 1/s); 6.17 (Immobilization level 13000.0 pg/mm2, Rmax 25.0 pg/mm2, ka 909514.232 M-1s-1, kd 0.608 1/s).

`O=C(Nc1ccc2c(c1)CNC2)c1nccc2[nH]ncc12` came in with a pKD (Immobilization level 12000.0 pg/mm2, Rmax 10.0 pg/mm2, ka 215121.382 M-1s-1, kd 2.565 1/s) of 4.92.

Consider `O=C1CCN(c2cc(Cl)cc(C(=O)Nc3ccc4c(c3)CNC4)c2)C(=O)N1`, for which the pKD runs as follows: (Immobilization level 10000.0 pg/mm2, Rmax 25.0 pg/mm2, ka 256015.917 M-1s-1, kd 2.294 1/s) 5.05; (Immobilization level 12000.0 pg/mm2, Rmax 56.0 pg/mm2, ka 218751.029 M-1s-1, kd 1.634 1/s) 5.13; (Immobilization level 13000.0 pg/mm2, Rmax 29.0 pg/mm2, ka 336624.127 M-1s-1, kd 1.776 1/s) 5.28.

As for `O=C(Nc1ccc2c(c1)CNC2)c1cc(Cl)ccc1-n1ccnc1`, the pKD amounted to 5.26 (Immobilization level 10000.0 pg/mm2, Rmax 38.0 pg/mm2, ka 298408.653 M-1s-1, kd 1.639 1/s); 5.21 (Immobilization level 12000.0 pg/mm2, Rmax 63.0 pg/mm2, ka 203693.474 M-1s-1, kd 1.266 1/s); 5.29 (Immobilization level 13000.0 pg/mm2, Rmax 40.0 pg/mm2, ka 299200.161 M-1s-1, kd 1.542 1/s).

Turning to `CCS(=O)(=O)c1ccc(Cl)cc1C(=O)Nc1ccc2c(c1)CNC2`, the pKD (Immobilization level 12000.0 pg/mm2, Rmax 28.0 pg/mm2, ka 273415.174 M-1s-1, kd 3.732 1/s) came to 4.87.

Regarding `O=C(Nc1ccc([C@H]2CCNC2)cc1)c1cc(Cl)cc2[nH]ncc12`, the pKD is, setting by setting: (Immobilization level 10000.0 pg/mm2, Rmax 36.0 pg/mm2, ka 266986.751 M-1s-1, kd 3.172 1/s) 4.92; (Immobilization level 12000.0 pg/mm2, Rmax 43.0 pg/mm2, ka 228557.467 M-1s-1, kd 2.265 1/s) 5; (Immobilization level 13000.0 pg/mm2, Rmax 32.0 pg/mm2, ka 486506.686 M-1s-1, kd 3.313 1/s) 5.17.

On to `O=C(Nc1ccc2c(c1)CNC2)c1cncc(-c2ccccc2)c1`, for which the pKD reads like this: (Immobilization level 4900.0 pg/mm2, Rmax 10.0 pg/mm2, ka 220188.498 M-1s-1, kd 3.981 1/s) 4.74; (Immobilization level 5500.0 pg/mm2, Rmax 48.0 pg/mm2, ka 177152.77 M-1s-1, kd 5.77 1/s) 4.49.

For the compound `O=C(Nc1ccc2c(c1)CNC2)c1cc(F)cc2[nH]ncc12`, the pKD stood at 5.85 (Immobilization level 10000.0 pg/mm2, Rmax 50.0 pg/mm2, ka 86776.347 M-1s-1, kd 0.122 1/s); 6.01 (Immobilization level 12000.0 pg/mm2, Rmax 119.0 pg/mm2, ka 21922.372 M-1s-1, kd 0.021 1/s); 5.72 (Immobilization level 13000.0 pg/mm2, Rmax 93.0 pg/mm2, ka 46087.669 M-1s-1, kd 0.088 1/s).

Take `Cn1cc2cc(Cl)cc(C(=O)Nc3ccc4c(c3)CNC4)c2n1`: the pKD is, setting by setting: (Immobilization level 10000.0 pg/mm2, Rmax 16.0 pg/mm2, ka 983801.201 M-1s-1, kd 0.863 1/s) 6.06; (Immobilization level 12000.0 pg/mm2, Rmax 34.0 pg/mm2, ka 627028.403 M-1s-1, kd 0.493 1/s) 6.1; (Immobilization level 13000.0 pg/mm2, Rmax 25.0 pg/mm2, ka 951140.583 M-1s-1, kd 0.688 1/s) 6.14.

On to `CCc1ncc(Cl)cc1C(=O)Nc1ccc2c(c1)CNC2`, for which the pKD runs as follows: (Immobilization level 10000.0 pg/mm2, Rmax 18.0 pg/mm2, ka 231152.44 M-1s-1, kd 2.909 1/s) 4.9; (Immobilization level 12000.0 pg/mm2, Rmax 36.0 pg/mm2, ka 247716.147 M-1s-1, kd 2.057 1/s) 5.08; (Immobilization level 13000.0 pg/mm2, Rmax 25.0 pg/mm2, ka 245446.465 M-1s-1, kd 2.231 1/s) 5.04.

Take `O=C(Nc1ccc2c(c1)CNC2)c1cc(Cl)nc2[nH]ncc12`: the pKD runs as follows: (Immobilization level 10000.0 pg/mm2, Rmax 24.0 pg/mm2, ka 257771.158 M-1s-1, kd 2.862 1/s) 4.96; (Immobilization level 12000.0 pg/mm2, Rmax 48.0 pg/mm2, ka 216828.153 M-1s-1, kd 2.008 1/s) 5.03; (Immobilization level 13000.0 pg/mm2, Rmax 31.0 pg/mm2, ka 263772.69 M-1s-1, kd 2.044 1/s) 5.11.

`O=C(Nc1ccc2c(c1)CNC2)c1cc(Cl)cc2ccncc12` registered a pKD (Immobilization level 10000.0 pg/mm2, Rmax 18.0 pg/mm2, ka 555072.266 M-1s-1, kd 0.336 1/s) of 6.22; a pKD (Immobilization level 12000.0 pg/mm2, Rmax 46.0 pg/mm2, ka 241038.936 M-1s-1, kd 0.226 1/s) of 6.03; a pKD (Immobilization level 13000.0 pg/mm2, Rmax 30.0 pg/mm2, ka 431290.6 M-1s-1, kd 0.289 1/s) of 6.17.

As for `NS(=O)(=O)c1cc(Cl)cc(C(=O)Nc2ccc3c(c2)CNC3)c1`, the pKD is 4.92 (Immobilization level 10000.0 pg/mm2, Rmax 26.0 pg/mm2, ka 224016.174 M-1s-1, kd 2.677 1/s); 5.08 (Immobilization level 12000.0 pg/mm2, Rmax 52.0 pg/mm2, ka 213819.19 M-1s-1, kd 1.773 1/s); 5.12 (Immobilization level 13000.0 pg/mm2, Rmax 31.0 pg/mm2, ka 267165.084 M-1s-1, kd 2.041 1/s).
